From ChEMBL document CHEMBL1961873, “Compounds: GSK PKIS; Assays: Nanosyn kinase panel” (2012) come the findings set out here.
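Further: each value is an averaged inhibition reading.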

This experiment deals with Tyrosine-protein kinase CSK (Homo sapiens) (UniProt P41240). To be noted: at 1 µM.
Tyrosine-protein kinase CSK (Homo sapiens), sequence (P41240 2-450 limits assumed): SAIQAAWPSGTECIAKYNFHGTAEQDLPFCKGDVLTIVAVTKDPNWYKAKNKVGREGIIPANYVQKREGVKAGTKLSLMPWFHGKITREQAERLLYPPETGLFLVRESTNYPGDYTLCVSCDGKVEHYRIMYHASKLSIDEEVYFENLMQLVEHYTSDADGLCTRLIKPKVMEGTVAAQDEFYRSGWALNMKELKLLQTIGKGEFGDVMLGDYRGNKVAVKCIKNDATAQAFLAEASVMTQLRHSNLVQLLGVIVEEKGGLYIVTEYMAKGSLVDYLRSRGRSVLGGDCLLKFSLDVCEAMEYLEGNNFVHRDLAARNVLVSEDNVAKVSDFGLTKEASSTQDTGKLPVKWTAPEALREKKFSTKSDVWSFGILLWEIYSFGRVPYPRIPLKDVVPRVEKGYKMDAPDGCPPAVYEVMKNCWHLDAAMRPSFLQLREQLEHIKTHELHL
One may read the inhibition as the percentage by which the read-out fell short of the control. Low values mean a weak effect, high ones a strong effect. `CNC(=O)c1cccc(C#Cc2cncnc2Nc2ccc(OCc3cccc(F)c3)c(Cl)c2)c1` had an inhibition of 3.24%. In turn, `Fc1ccc(-c2cc(-c3c[nH]nc3-c3ccccn3)ccn2)cc1` yielded an inhibition of 6.45%.

In the case of `CN1CCC(n2cnc(-c3ccc(F)cc3)c2-c2ccnc(Nc3ccccc3)n2)CC1`, the inhibition was found to be 6.08%. The molecule `CCn1c(-c2nonc2N)nc2c(C#CC(C)(C)O)ncc(OC3CCNCC3)c21` returned an inhibition of 1.26%. In turn, `COc1cccc(-c2c[nH]c3c(N/N=C/c4ccncc4)ncnc23)c1` showed an inhibition of 17.3%. As for `Cc1ccc2c(-c3ccnc(Nc4ccccc4)n3)c(-c3ccc(F)cc3)nn2n1`, the inhibition stood at 14.5%.

Take `COC(=O)Nc1nc2ccc(Oc3ccc(NC(=O)Nc4cccc(Cl)c4)cc3)cc2[nH]1`: the inhibition was found to be 5.95%. Under `COc1ccc(-c2cc(-c3c[nH]nc3-c3ccccn3)ccn2)cc1` stands 10.3%; under `COc1cc(/C=N/Nc2ncnc3[nH]ncc23)ccc1O`, 24.9%. Under `[O-][S+]1CCN(Cc2ccc(-c3ccc4ncnc(Nc5ccc(OCc6cccc(F)c6)c(Cl)c5)c4c3)o2)CC1` stands 5.15%; under `CCNC(=O)O[C@H]1CN[C@H](C#Cc2cc3ncnc(Nc4ccc(OCc5cccc(F)c5)c(Cl)c4)c3s2)C1`, 7.41%.

Molecule `CC1=C(C(=O)Nc2cc(Cl)c3[nH]ncc3c2)C(c2ccc(C(F)(F)F)cc2)CC(=O)N1` (centres undefined) had an inhibition of 2.47%. Under `c1ccc(-c2nc3n(c2-c2ccc4c(c2)OCO4)CCC3)nc1` stands 1.76%; under `CCOc1ccc2c(-c3ccnc(Nc4cccc(C(F)(F)F)c4)n3)cnn2n1`, 1.6%; under `CCN1CCC(CC(=O)Nc2n[nH]c3nnc(-c4cccc(F)c4F)cc23)CC1`, 4.47%.

`COc1ccc2[nH]c3c4[nH]c5ccc(OC)cc5c4c4c(c3c2c1)C(=O)NC4=O` showed an inhibition of 9.75%.

As to `COc1ccc(-c2oc3ncnc(N)c3c2-c2ccc(NC(=O)Nc3cc(C(F)(F)F)ccc3F)cc2)cc1`, the inhibition stood at 61%. For `Fc1cccc(COc2ccc(Nc3ncnc4sc(-c5ccco5)cc34)cc2Cl)c1`, the inhibition is 2.56%. With `COc1cc(N2CCN(C(C)C)CC2)ccc1Nc1nc(Nc2ccc(F)cc2C(N)=O)c2cc[nH]c2n1` the figure was 0.44%. Under `CN(C)CCOc1ccc(-c2nc(-c3ccncc3)c(-c3ccc4c(c3)CC/C4=N\O)[nH]2)cc1` stands 2.75%; under `NC(=O)c1sc(-n2cnc3ccc(C(F)(F)F)cc32)cc1OCc1ccccc1Br`, 4.85%. As to `Nc1nc(-c2cccc(Cl)c2)c(-c2ccc3ncccc3n2)s1`, the inhibition was found to be 6.75%. Regarding `CCCN1CCC(c2ccc(Nc3nc(Nc4cc(F)ccc4C(N)=O)c4cc[nH]c4n3)c(OC)c2)CC1`, the inhibition turned out to be 6.03%.

In turn, `CCn1cc(-c2ccnc3[nH]ccc23)c(-c2cccc(NC(=O)Nc3ccc(OCc4ccccc4)cc3)c2)n1` had an inhibition of 2.9%. Under `NS(=O)(=O)c1ccc(Nc2ncc(-c3ccccc3)o2)cc1` stands 5.89%; under `CCCN(CCS(C)(=O)=O)Cc1ccc(-c2ccc3ncnc(Nc4ccc(OCc5cccc(F)c5)c(Cl)c4)c3c2)o1`, 5.5%.

Turning to `CCN(CC)S(=O)(=O)c1ccc(OC)c(Nc2ncc(-c3ccccc3)o2)c1`, the inhibition stood at 5.35%. As for `CS(=O)(=O)CCNCc1coc(-c2ccc3ncnc(Nc4ccc(OCc5ccccc5)cc4)c3c2)c1`, the inhibition was 5.24%. Under `N#Cc1c(NC(=O)CN2CCOCC2)sc2c1CCCC2` stands 3.68%; under `COc1cccc(-n2ncc3c(N/N=C/c4ccc(F)cc4)ncnc32)c1`, 11.4%; under `O=C(O[C@H]1CN[C@H](C#Cc2cc3ncnc(Nc4ccc(Cc5ccccc5)cc4)c3s2)C1)N1CCOCC1`, 2.39%. Under `COc1cc2c(cc1Nc1nc(Nc3ccsc3C(N)=O)c3cc[nH]c3n1)N(C(=O)CN(C)C)CCC2(C)C` stands 0.65%; under `CCc1nn2ncccc2c1-c1ccnc(NC2CC2)n1`, 1.97%. Under `Cc1ccc(O)cc1Nc1ccnc2cc(-c3ccccn3)ccc12` stands 57.1%.
